# Measurements published in PubChem BioAssay (NCI).
# About 83,000 compounds went through this panel and 20% of them were active in at least one assay; those are over-represented in the sample as a whole.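 Each cell line was grown in a 96-well plate and treated with one concentration of compound for 48 hours. Values below 10 were considered active.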 A number with no mark means an inactive call. Calls of active or inactive are those of the source.
# Test system: LOX IMVI melanoma
# Experiment: NCI-60 one-dose screen, 48 h (100 = growth as untreated, 0 = no growth, -100 = all killed)
# Settings: 10 µM unless noted
row,Compound,growth [%]
1,O=C1/C(=C/c2cccc3cnccc23)Cc2cc(F)ccc21,93
2,COC(OC)C1(c2ccccc2)NC(=O)NC1=O (centres undefined),109
3,c1cncc(-c2nc3ccccc3[nH]2)c1,94.4

# Test system: SK-MEL-28 melanoma
# Experiment: as above
# Settings: 10 µM unless noted
row,Compound,growth
1,COC(=O)c1oc2c(C(=O)/C=C/c3ccc(OC)cc3)c(OCCN3CCOCC3)ccc2c1C,4.47% (active)
2,CN(C)c1ccc(/C=N/n2c(-c3cc(F)c(Cl)cc3Cl)nn(CN3CCOCC3)c2=S)cc1,108%
3,CS(=O)(=O)OCC(COS(C)(=O)=O)C(c1ccccc1)c1ccccc1,114%
4,Nc1ncnc2c1c(C(F)(F)F)cn2[C@@H]1O[C@H](CO)[C@@H](O)[C@H]1O,1.5% (active)
5,Cc1nccc2c3ccc(OCc4cn(Cc5ccc(Br)cc5)nn4)cc3n(CCCc3ccccc3)c12,99.4%
6,[2H]c1nc(Nc2ncc(F)c(-c3cc(F)c4nc(C)n(C(C)C)c4c3)n2)c([2H])c([2H])c1CN1CCN(CC)CC1,60.5%
7,COc1cc(/C=C2/Oc3cc4occc4c(OC)c3C2=O)ccc1OCC(=O)Nc1ccncc1,117%
8,COc1ccc2c(c1)OC(N)=C(C#N)C2c1ccc(F)cc1 (centres undefined),65%
9,CCCCCCCCCCCCCCCCNc1ccccc1,113%
10,O=C(Nc1ccc(-n2ccc3c(NC(=O)c4ccccc4)ncnc32)cc1)c1cccc(C(F)(F)F)c1,71.2%
11,COc1ccc(/C(Cl)=N/N=C(\Cl)c2cc(OC)c(OC)c(OC)c2)cc1OC(C)=O,110%
